Screening results deposited in PubChem by several laboratories.
This is a sample that favours compounds with a hit; in the whole collection about 1.5% have one here.
PABP polyA inh: PABP-poly(A) binding inhibition; P11940; PABP-poly(A) RNA binding, fluorescence polarization; calls only at 35 µM; hit rate 1% among 290,000; AID 2014;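 also: calls also rest on retests at 20 µM and on dose response follow-up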
eIF4E-4G inh: inhibitors of eIF4E and eIF4G interaction in translation initiation | hit rate 0.37% among 220,000 | AID 782 | P63073+Q04637 | inhibition, % at 21.7 µM | TR-FRET eIF4E-eIF4GI(517-606) binding, 2 h;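 active = inhibition above about 30%, limit read from the data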;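 also: 0% = full FRET control wells and 100% = background wells lacking eIF4GI fragment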
eIF4H FP inh: inhibitors of RNA binding by human eIF4H; Q15056; eIF4H fluorescence polarization binding assay; inhibition, % at 35 µM; hit rate 0.94% among 290,000; AID 2012;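 also: calls also rest on retests at 20 µM and on dose response follow-up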
PABP1 MLLE inh: inhibitors of microRNA-mediated deadenylation, human PABP1 MLLE binding. P11940. GST-MLLE / FITC-PAM2 fluorescence polarization. inhibition, % at 20 µM. hit rate 0.36% among 360,000. AID 588489; in the data active = inhibition above about 35%, passing the limit was not always enough;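 also: plate controls were DMSO wells with GST-MLLE for no effect and wells lacking GST-MLLE protein for full effect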
* hit, by the source's call; [ ] = dose if it differs, or a comment. Unless noted, no rule for the calls is given here.

For COC(=O)C1CCN(C2CN(C3CCCCC3)S(=O)(=O)C2)CC1 (configuration not stated) the results were PABP1 MLLE inh 17.
CC(Sc1ccc2nnc(-c3ccc(F)cc3)n2n1)C(=O)O (configuration not stated) was read as PABP polyA inh inactive, eIF4E-4G inh 14, eIF4H FP inh -4 and PABP1 MLLE inh 1.
Screening N#C/C(=C(/O)CCl)c1nc2ccccc2[nH]1 returned PABP polyA inh active, eIF4E-4G inh 12, eIF4H FP inh inconclusive and PABP1 MLLE inh -15.
`COc1cccc(C2C(C(=O)Nc3ccccc3)=C(C)N=c3s/c(=C/c4ccc(OCC(=O)O)cc4)c(=O)n32)c1` (configuration not stated) gave PABP polyA inh inactive, eIF4E-4G inh 0, eIF4H FP inh 38 and PABP1 MLLE inh -11.
`Cc1ccccc1-c1nc(S(=O)(=O)c2ccccc2)c(N2CCCC2)o1` gave PABP1 MLLE inh 42*.
COC(=O)CNc1ccc2c(c1)OCO2 was read as PABP polyA inh inactive, eIF4E-4G inh -1, eIF4H FP inh 65 and PABP1 MLLE inh 138.
Screening C[n+]1cccc2cccc([O-])c21 returned PABP polyA inh active, eIF4E-4G inh 9, eIF4H FP inh 99 and PABP1 MLLE inh 27.
Screening Cc1ccccc1NC(=O)CSc1nnc(C)c(=O)[nH]1 returned PABP polyA inh inactive, eIF4E-4G inh -1, eIF4H FP inh -5 and PABP1 MLLE inh 43*.
For C=CCSc1nc(-c2ccc(OC)cc2)c(C#N)c(=O)n1CC=C the results were PABP polyA inh inactive, eIF4E-4G inh 89*, eIF4H FP inh 2 and PABP1 MLLE inh -12.
Screening Fc1ccc(-[n+]2nc(Nc3ccccc3)sc2-c2cccc(Cl)c2Cl)cc1 returned PABP polyA inh inactive, eIF4H FP inh -8 and PABP1 MLLE inh 50*.
For COc1cc(CCN(C(=O)c2cc3ccccc3[nH]2)C(C)c2nc3ccccc3[nH]2)cc(OC)c1 (configuration not stated) the results were PABP1 MLLE inh -5.
For CCOC(=O)c1c(N)sc(=S)c2c1CCC2 the results were PABP polyA inh active, eIF4E-4G inh 8, eIF4H FP inh 33* and PABP1 MLLE inh 41*.
Cc1ccc(NC(=O)c2sc3nc4c(c(-c5ccco5)c3c2N)CCC4)cc1 was read as PABP polyA inh active, eIF4E-4G inh 4, eIF4H FP inh 82* and PABP1 MLLE inh -9.
`N#Cc1ccc(OCC(=O)Nc2ccccc2NS(=O)(=O)c2cccs2)cc1` gave PABP polyA inh active, eIF4E-4G inh -7, eIF4H FP inh 53* and PABP1 MLLE inh -4.
`CCOC(=O)c1c(-c2ccco2)csc1NC(=O)CSc1nnc(N)s1` gave PABP polyA inh inactive, eIF4E-4G inh -8, eIF4H FP inh 54* and PABP1 MLLE inh -8.
`CCOc1ccc(NC(=S)Nc2cccc3cnccc23)cc1` gave PABP polyA inh inactive, eIF4E-4G inh 3, eIF4H FP inh 16 and PABP1 MLLE inh 36.
O=C(Nc1ccccc1Cl)c1ccccc1CC(O)(c1ccccc1)c1ccccc1 was read as PABP1 MLLE inh -10.
Screening Cc1sc2ccc3sccc3c2[n+]1C returned PABP polyA inh active, eIF4E-4G inh -1, eIF4H FP inh 7 and PABP1 MLLE inh -34.
For CCOC(=S)N/C(=N\S(C)(=O)=O)c1ccccc1 the results were PABP polyA inh inactive, eIF4E-4G inh 2, eIF4H FP inh -8 and PABP1 MLLE inh 39*.
`CN1C2C=C3C(C#N)=C(N)C(C#N)(C#N)[C@H](c4c(F)cccc4F)[C@H]3C1CC2` (some centres not stated) gave PABP polyA inh inactive, eIF4E-4G inh 2, eIF4H FP inh 53 and PABP1 MLLE inh 22.
For CCOc1ccc(NC(=O)c2sc(N3CCOCC3)nc2-c2ccccc2)cc1 the results were PABP polyA inh inactive, eIF4E-4G inh 1, eIF4H FP inh -3 and PABP1 MLLE inh -14.
CS(=O)(=O)N1CCN(C(=O)C(Sc2ccccc2)c2ccccc2)CC1 (configuration not stated) was read as PABP polyA inh inactive, eIF4E-4G inh -6, eIF4H FP inh -7 and PABP1 MLLE inh 43*.
`CN1C(=O)N(C)c2ccc(Br)c3cccc1c23` gave PABP polyA inh inactive, eIF4H FP inh -4 and PABP1 MLLE inh -4.
For Nc1c(C(=O)Nc2ccc(F)cc2)sc2nc(-c3ccco3)ccc12 the results were PABP polyA inh active, eIF4E-4G inh 6, eIF4H FP inh 99* and PABP1 MLLE inh -2.
`C/C(=N\NC(=O)COc1cccc(Cl)c1)c1ccc2c(c1)OCCO2` gave PABP polyA inh inactive, eIF4E-4G inh 2, eIF4H FP inh active and PABP1 MLLE inh -8.
`O=C(COc1ccccc1)c1cn(CC(=O)N2CCOCC2)c2ccccc12` gave PABP polyA inh active, eIF4E-4G inh 4, eIF4H FP inh 95* and PABP1 MLLE inh -7.
Screening CS/C(=N\S(=O)(=O)c1ccccc1)c1ccccc1 returned PABP polyA inh inactive, eIF4E-4G inh -5, eIF4H FP inh -10 and PABP1 MLLE inh 1.
`CN(C(=O)COC(=O)COc1ccc2ccccc2c1)c1ccccc1` gave PABP1 MLLE inh -9.
Screening CN(C)CCSc1nc(O)c(-c2ccccc2)c(=O)n1-c1ccccc1 returned PABP polyA inh inactive, eIF4E-4G inh 7, eIF4H FP inh -6 and PABP1 MLLE inh 15.
COc1ccc(CC(=O)NNC(=O)c2ccncc2)cc1 was read as PABP polyA inh inactive, eIF4E-4G inh -3, eIF4H FP inh -11 and PABP1 MLLE inh -9.
For Cc1cc2cc(CNC(=O)c3ccc(S(=O)(=O)N4CCCCC4)cc3)ccc2n1C the results were PABP polyA inh inactive, eIF4E-4G inh -7, eIF4H FP inh -20 and PABP1 MLLE inh 49*.
`CCn1c(SCC(=O)N/N=C/c2c[nH]c3ccccc23)nnc1-c1ccc(Cl)cc1` gave PABP polyA inh inactive, eIF4E-4G inh 4, eIF4H FP inh active and PABP1 MLLE inh -8.
Screening C[C@@H]1CN([C@@H](C)CO)C(=O)CCCn2nncc2CO[C@@H]1CN(C)S(=O)(=O)c1ccccc1C#N returned PABP1 MLLE inh 0.
CCC1CCCCN1CCCNC(=O)c1cc2c(=O)[nH]c3ccccc3c2n1C (configuration not stated) was read as PABP polyA inh inactive, eIF4E-4G inh 3, eIF4H FP inh -5 and PABP1 MLLE inh -8.
`CN(C)c1ccc(CC(=O)N2CCCC(c3cc(C(=O)Nc4ccc(C(C)(C)C)cc4)no3)C2)cc1` (configuration not stated) gave PABP1 MLLE inh -6.
For CCOC(=O)c1c(C)[nH]c(C)c1S(=O)(=O)NC(CC)CN1CCOCC1 (configuration not stated) the results were PABP polyA inh active, eIF4H FP inh 94* and PABP1 MLLE inh 1.
For O=CNn1cnc2c(oc3nc(-c4ccccc4)cc(-c4ccco4)c32)c1=O the results were PABP polyA inh inactive, eIF4E-4G inh 6, eIF4H FP inh 51* and PABP1 MLLE inh -2.
`Oc1ccc(Br)cc1C=Nc1ccc2c3c(cccc13)CC2` gave PABP polyA inh active, eIF4E-4G inh 2, eIF4H FP inh 100* and PABP1 MLLE inh 12.
Screening Cc1nc(SCC(=O)NCc2ccco2)c2c(C)c(C)sc2n1 returned PABP polyA inh inactive, eIF4E-4G inh -16, eIF4H FP inh -2 and PABP1 MLLE inh 2.
